# In PubChem BioAssay AID1159580 (chemical genetic matrix, 2015):
# Out of some 5,500 compounds screened, about 2,000 (36%) were called active. About 18% were inconclusive and are not listed. This is one part of the list. A number with no mark means an inactive call. Cut-off read from the data, not from the text of the source: active = normalized growth mostly below about 0.91 (no sharp cut-off); inconclusive = no clear call, values can overlap the other calls; inactive = mostly above about 0.92.
# Experiment: chemical genetic growth profiling, strain panel (AID 1159580);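 note: tested at 20 µM; growth read once vehicle control cultures reached saturation at 30 °C; 1 = growth at the plate median or of vehicle wells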
# Conditions: S. cerevisiae deletion strains, growth OD
# [1] = locus YDL101C, strain DUN1, stronger effect = lower value
# [2] = locus YHR030C, strain SLT2, stronger effect = lower value
# [3] = locus YMR307W, strain GAS1, stronger effect = lower value
smiles,measurement,setting,value
CSc1cc(-c2ccncc2)nc(-c2cccs2)c1,normalized growth,"locus YAR019C, strain CDC15, stronger effect = lower value",0.953
same,normalized growth,"locus YBL105C, strain PKC1, stronger effect = lower value",0.964
same,normalized growth,"locus YBR135W, strain CKS1, stronger effect = lower value",0.957
same,normalized growth,"locus YBR136W, strain MEC1, stronger effect = lower value",0.961
same,normalized growth,"locus YBR160W, strain CDC28, stronger effect = lower value",0.952
same,normalized growth,"locus YDL017W, strain CDC7, stronger effect = lower value",0.959
same,normalized growth,"locus YDL028C, strain MPS1, stronger effect = lower value",0.965
same,normalized growth,[1],0.971
same,normalized growth,"locus YDL108W, strain KIN28, stronger effect = lower value",0.96
same,normalized growth,"locus YDL132W, strain cdc53, stronger effect = lower value",0.961
same,normalized growth,"locus YDL214C, strain PRR2, stronger effect = lower value",0.965
same,normalized growth,"locus YDR052C, strain DBF4, stronger effect = lower value",0.965
same,normalized growth,"locus YDR054C, strain cdc34, stronger effect = lower value",0.957
same,normalized growth,"locus YDR226W, strain ADK1, stronger effect = lower value",0.951
same,normalized growth,"locus YDR477W, strain SNF1, stronger effect = lower value",0.941
same,normalized growth,"locus YER123W, strain YCK3, stronger effect = lower value",0.928
same,normalized growth,"locus YER133W, strain GLC7, stronger effect = lower value",0.927
same,normalized growth,"locus YFL009W, strain cdc4, stronger effect = lower value",0.975
same,normalized growth,"locus YFL029C, strain CAK1, stronger effect = lower value",0.952
same,normalized growth,"locus YFR003C, strain YPI1, stronger effect = lower value",0.96
same,normalized growth,"locus YFR019W, strain FAB1, stronger effect = lower value",0.965
same,normalized growth,"locus YFR028C, strain CDC14, stronger effect = lower value",0.952
same,normalized growth,"locus YGR040W, strain KSS1, stronger effect = lower value",0.928
same,normalized growth,"locus YGR052W, strain FMP48, stronger effect = lower value",1.05
same,normalized growth,"locus YGR092W, strain DBF2, stronger effect = lower value",0.89
same,normalized growth,[2],1.03
same,normalized growth,"locus YHR079C, strain IRE1, stronger effect = lower value",0.953
same,normalized growth,"locus YHR082C, strain KSP1, stronger effect = lower value",1.02
same,normalized growth,"locus YHR205W, strain SCH9, stronger effect = lower value",0.997
same,normalized growth,"locus YIL147C, strain SLN1, stronger effect = lower value",0.962
same,normalized growth,"locus YJL095W, strain BCK1, stronger effect = lower value",0.982
same,normalized growth,"locus YJL128C, strain PBS2, stronger effect = lower value",0.963
same,normalized growth,"locus YJL157C, strain FAR1, stronger effect = lower value",0.938
same,normalized growth,"locus YJR016C, strain ILV3, stronger effect = lower value",0.985
same,normalized growth,"locus YJR066W, strain TOR1 (second series), stronger effect = lower value",0.95
same,normalized growth,"locus YJR066W, strain TOR1, stronger effect = lower value",0.993
same,normalized growth,"locus YKL048C, strain ELM1, stronger effect = lower value",0.966
same,normalized growth,"locus YKL067W, strain YNK1, stronger effect = lower value",0.951
same,normalized growth,"locus YKL101W, strain HSL1, stronger effect = lower value",0.961
same,normalized growth,"locus YKL193C, strain SDS22, stronger effect = lower value",0.958
same,normalized growth,"locus YKL203C, strain TOR2, stronger effect = lower value",1
same,normalized growth,"locus YLR113W, strain HOG1, stronger effect = lower value",0.92
same,normalized growth,"locus YLR133W, strain CKI1, stronger effect = lower value",0.962
same,normalized growth,"locus YLR403W, strain SFP1, stronger effect = lower value",1.01
same,normalized growth,"locus YML070W, strain DAK1, stronger effect = lower value",0.929
same,normalized growth,"locus YMR001C, strain CDC5, stronger effect = lower value",0.964
same,normalized growth,"locus YMR205C, strain PFK2 (second series), stronger effect = lower value",0.963
same,normalized growth,"locus YMR277W, strain FCP1, stronger effect = lower value",0.961
same,normalized growth,"locus YNL006W, strain LST8, stronger effect = lower value",0.969
same,normalized growth,"locus YNL020C, strain ARK1, stronger effect = lower value",0.954
same,normalized growth,"locus YNL161W, strain CBK1, stronger effect = lower value",0.952
same,normalized growth,"locus YNL183C, strain NPR1, stronger effect = lower value",0.97
same,normalized growth,"locus YNL207W, strain RIO2, stronger effect = lower value",0.945
same,normalized growth,"locus YNL222W, strain SSU72, stronger effect = lower value",0.951
same,normalized growth,"locus YNL307C, strain MCK1 (second series), stronger effect = lower value",0.952
same,normalized growth,"locus YOL078W, strain AVO1, stronger effect = lower value",0.96
same,normalized growth,"locus YOL136C, strain PFK27, stronger effect = lower value",0.956
same,normalized growth,"locus YOR061W, strain CKA2, stronger effect = lower value",0.963
same,normalized growth,"locus YOR119C, strain RIO1, stronger effect = lower value",0.984
same,normalized growth,"locus YOR231W, strain MKK1, stronger effect = lower value",0.921
same,normalized growth,"locus YOR329C, strain SCD5, stronger effect = lower value",0.966
same,normalized growth,"locus YPL031C, strain PHO85, stronger effect = lower value",0.927
same,normalized growth,"locus YPL153C, strain RAD53, stronger effect = lower value",0.925
same,normalized growth,"locus YPL204W, strain HRR25, stronger effect = lower value",0.951
same,normalized growth,"locus YPL209C, strain IPL1, stronger effect = lower value",0.954
same,normalized growth,"locus YPL256C, strain CLN2, stronger effect = lower value",0.939
same,normalized growth,"locus YPR025C, strain CCL1, stronger effect = lower value",0.963
same,normalized growth,"locus YPR106W, strain ISR1, stronger effect = lower value",0.959
same,normalized growth,"locus YPR111W, strain DBF20, stronger effect = lower value",0.947
same,normalized growth,"strain NNK1, stronger effect = lower value",0.965
same,normalized growth,"strain TSCII, stronger effect = lower value",0.951
CSc1c(C#N)c(-c2cccs2)nn1C,normalized growth,"locus YAL013W, strain DEP1, stronger effect = lower value",0.934
same,normalized growth,"locus YBR229C, strain ROT2, stronger effect = lower value",0.935
same,normalized growth,[1],0.934
same,normalized growth,"locus YDR150W, strain NUM1, stronger effect = lower value",0.86
same,normalized growth,"locus YEL061C, strain CIN8, stronger effect = lower value",0.924
same,normalized growth,"locus YGR078C, strain PAC10, stronger effect = lower value",0.913 (active)
same,normalized growth,[2],0.505 (active)
same,normalized growth,"locus YHR087W, strain rtc3, stronger effect = lower value",0.898 (active)
same,normalized growth,"locus YJL187C, strain SWE1, stronger effect = lower value",1.02
same,normalized growth,"locus YJR043C, strain POL32, stronger effect = lower value",0.978
same,normalized growth,"locus YJR075W, strain HOC1, stronger effect = lower value",0.89 (active)
same,normalized growth,"locus YLR039C, strain RIC1, stronger effect = lower value",0.87
same,normalized growth,"locus YLR058C, strain SHM2 (second series), stronger effect = lower value",0.92 (active)
same,normalized growth,"locus YLR085C, strain ARP6, stronger effect = lower value",0.784
same,normalized growth,"locus YLR262C, strain YPT6, stronger effect = lower value",0.879
same,normalized growth,"locus YML094W, strain GIM5, stronger effect = lower value",0.911
same,normalized growth,"locus YMR219W, strain ESC1, stronger effect = lower value",0.945
same,normalized growth,"locus YMR263W, strain SAP30, stronger effect = lower value",0.949
same,normalized growth,[3],0.983
same,normalized growth,"locus YNL153C, strain GIM3, stronger effect = lower value",0.959
same,normalized growth,"locus YNL298W, strain CLA4 (second series), stronger effect = lower value",0.804 (active)
same,normalized growth,"locus YNL322C, strain KRE1, stronger effect = lower value",0.931 (active)
same,normalized growth,"locus YNR030W, strain Alg12, stronger effect = lower value",0.859 (active)
same,normalized growth,"locus YPL055C, strain LGE1, stronger effect = lower value",0.917
same,normalized growth,"locus YPL241C, strain CIN2, stronger effect = lower value",0.886
same,normalized growth,"locus YPR135W, strain CTF4, stronger effect = lower value",0.509 (active)
NCC(CP(=O)(O)O)c1ccc(Cl)cc1 (stereo not drawn),normalized growth,"locus YAL040C, strain CLN3, stronger effect = lower value",1.04
same,normalized growth,"locus YCL061C, strain MRC1 (second series), stronger effect = lower value",0.978
same,normalized growth,"locus YDR363W, strain ESC2, stronger effect = lower value",0.99
same,normalized growth,"locus YER002W, strain NOP16, stronger effect = lower value",0.991
same,normalized growth,"locus YGR229C, strain SMI1, stronger effect = lower value",0.963
same,normalized growth,[3],0.995
same,normalized growth,"locus YNL128W, strain TEP1, stronger effect = lower value",0.987
same,normalized growth,"locus YNL175C, strain NOP13, stronger effect = lower value",0.986
same,normalized growth,"locus YNL197C, strain WHI3, stronger effect = lower value",0.998
same,normalized growth,"locus YNL224C, strain SQS1, stronger effect = lower value",1
same,normalized growth,"locus YOR083W, strain WHI5 (second series), stronger effect = lower value",0.98
